Measured values: PubChem BioAssay (Tox21)
Several values for one entry are separate records, joined by “and”; a condition that tells them apart may be missing. Identical values can stand only once. Values without a mark were called inactive. Inconclusive results are not listed. Entries that show only a call come without a potency. Activity calls are given as the source filed them. Unless noted, calls follow the shape of the dose curve; as a rule, active = well fitted curve in the direction sought with a large enough effect in the repeat runs; inconclusive = weak or mixed curves; inactive = no such curve, though single readings can be large; an effect the other way counts as inactive or inconclusive.

How the values were obtained:
[1] = qHTS assay to identify small molecule agonists of the hypoxia (HIF-1) signaling pathway - cell viability counter screen (AID 1224844; calls by dose curve; also: nearly all actives have a fitted effect of over 50% in size)
How it was run: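 Multiplexed with the HRE beta-lactamase assay, this viability read used CellTiter-Glo luminescence (30 min, RT) on HRE-bla ME-180 cells treated 17 hrs with compounds in 0.5% dialyzed FBS medium.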

[2] = qHTS assay to identify small molecule agonists of H2AX (AID 1224845; active = well fitted activation curve with a large enough effect in the signal ratio in the repeat runs, not every such curve was filed as active; the % refers to the signal ratio)
How it was run: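 Wild-type CHO-K1 cells, plated overnight, exposed 3hr at 37C to 15 concentrations (0.76% DMSO final). Lysed, then HTRF anti-pH2AX (S139) cryptate and anti-H2AX-d2 antibodies, 24 hr room temperature; 665/620 nm emission read.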

[3] = qHTS assay to identify small molecule agonists of the hypoxia (HIF-1) signaling pathway (AID 1224846; active = well fitted activation curve with a large enough effect in the signal ratio in the repeat runs, not every such curve was filed as active; the % refers to the signal ratio)
How it was run: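 Hypoxia-pathway activation was scored as increased beta-lactamase from an HRE-controlled reporter in ME-180 cells; plated at 2,000 cells per well with 0.5% dialyzed FBS, they were exposed 17 hrs to compounds and then given CCF4-AM.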

[4] = qHTS assay to identify small molecule agonists of H2AX - cell viability counter screen (AID 1224847; calls by dose curve; also: top concentration of the series differs between compounds; nearly all actives have a fitted effect of over 30% in size)
How it was run: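 Compounds tested at 15 concentrations were incubated 3 hr at 37C with wild-type CHO-K1 cells; cellular ATP-based luminescence (CellTiter-Glo) indicated viability.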

[5] = qHTS assay to identify small molecule antagonists of the estrogen related receptor (ERR) signaling pathway from Tox21 library (AID 1224848); also: nearly all actives have a fitted effect of over 50% in size; also: potency is read from the fitted curve at half-maximal effect
How it was run: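 ERR reporter cell line (from NTP) seeded 2,000 cells/well, rested 6 h at 37 C/5% CO2, then pin-dosed with compounds in DMSO. After 18 h at 37 C, ONE-Glo added; luminescence read after 30 min at room temperature.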

[6] = qHTS assay to identify small molecule agonists of the estrogen related receptor (ERR) signaling pathway from Tox21 library (AID 1224849; calls by dose curve; also: nearly all actives have a fitted effect of over 15% in size); conditions: ERR reporter cell line, ONE-Glo luciferase, 18 h; at 92.4 µM (top of the series) unless noted
How it was run: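 Six hours post-seeding at 37 C/5% CO2, ERR cells receive DMSO-solubilised compounds; after 18 h at 37 C, ONE-Glo reagent is applied and luminescence recorded.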

[7] = qHTS RealTime-Glo MT Cell Viability Assay in HepG2 cells - 24 hour (AID 1224867); also: nearly all actives have a fitted effect of over 50% in size
How it was run: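 Luminescence read-out: viable HepG2 cells reduce a prosubstrate to a NanoLuc substrate, giving a signal proportional to live cell number. Reads taken at 0, 8, 16, 24, 32 and 40 h of compound exposure at 37 C.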

[8] = qHTS RealTime-Glo MT Cell Viability Assay in HEK293 cells - 32 hour (AID 1224868); also: top concentration of the series differs between compounds; nearly all actives have a fitted effect of over 50% in size
How it was run: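 Nonlytic real-time viability readout: viable cells convert prosubstrate to NanoLuc substrate, giving luminescence proportional to live cell number. HEK293, 600 cells/well, compound added after 5 h, continuous culture at 37 C.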

[9] = A CellTox Green Cytotoxicity Assay to monitor cytotoxicity in HEK293 cells - 0 hour (AID 1224869); also: nearly all actives have a fitted effect of over 50% in size
How it was run: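 Seeding of HEK293 cells together with cytotoxicity dye preceded a 5 h incubation at 37 C/5% CO2. Test compounds in DMSO were then added and fluorescence monitored across 40 h.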

[10] = qHTS RealTime-Glo MT Cell Viability Assay in HepG2 cells - 40 hour (AID 1224870); also: nearly all actives have a fitted effect of over 50% in size
How it was run: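 HepG2 cells (600/well) mixed with RealTime-Glo MT reagent, settled 5 h at 37 C/5% CO2 before compound addition. Nonlytic NanoLuc luminescence from viable-cell prosubstrate reduction read repeatedly during 40 h treatment at 37 C.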

| SMILES | Potency [1] | outcome [2] | outcome [3] | Potency [4] | Potency [5] | activity change, positive = activation [6] | Potency [7] | Potency [8] | Potency [9] | Potency [10] | activity change, negative = cytotoxicity [1] | activation [3] | activity, negative = inhibition [5] | activity change, negative = cytotoxicity [7] | activity change, negative = cytotoxic [8] | cytotoxicity [9] | activity change, negative = cytotoxic [10] |
| --- | --- | --- | --- | --- | --- | --- | --- | --- | --- | --- | --- | --- | --- | --- | --- | --- | --- |
| CCOC(=O)c1cccc(N)c1 | inactive | inactive | inactive | inactive | inactive | -2.77% [at 42.5 µM] | inactive | inactive | inactive | inactive |  |  |  |  |  |  |  |
| CC(=O)CC(C)(C)C1CCCCC1 | inactive | inactive | inactive | inactive | inactive | 0.591% | inactive | inactive | inactive | inactive |  |  |  |  |  |  |  |
| CC(C)CNCC(C)C | inactive | inactive | inactive | inactive | inactive | 1.17% | inactive | inactive | inactive | inactive |  |  |  |  |  |  |  |
| CCO[Si](CCC1CCC2OC2C1)(OCC)OCC (centres undefined) | inactive | inactive | inactive | inactive | inactive | 3.88% | inactive | inactive | inactive | inactive |  |  |  |  |  |  |  |
| Cc1cccn2c(=O)c(-c3nnn[nH]3)cnc12 |  | inactive |  | inactive |  | 4.72% [at 19 µM] |  |  |  |  | -2.16% [at 15.8 µM] | -0.179% [at 15.8 µM] | 7.1% [at 19 µM] | -2.42% [at 15.8 µM] | -0.452% [at 15.8 µM] | 3.94% [at 15.8 µM] | 2.03% [at 15.8 µM] |
| Cn1cc(S(C)=O)c(=O)c2ccc(F)cc21 (centres undefined) | inactive | inactive | inactive | inactive | inactive | 0.0404% [at 42.5 µM] | inactive | inactive | inactive | inactive |  |  |  |  |  |  |  |
| Nc1ccccc1S(=O)(=O)O | inactive | inactive | inactive | inactive | inactive | 3.7% | inactive | inactive | inactive | inactive |  |  |  |  |  |  |  |
| Cc1ccc(Cl)cc1Cl | inactive | inactive | inactive | inactive | inactive | -0.115% | inactive | inactive | inactive | inactive |  |  |  |  |  |  |  |
| O=Cc1cccc([N+](=O)[O-])c1 | inactive | inactive | inactive | inactive | inactive | -4.24% | inactive | inactive | inactive | inactive |  |  |  |  |  |  |  |
| C=C(C)CS(=O)(=O)O | inactive | inactive | inactive | inactive | inactive | 0.527% | inactive | inactive | inactive | inactive |  |  |  |  |  |  |  |
| CCc1nccnc1CC |  | inactive |  | inactive |  | 2.61% [at 19 µM] |  |  |  |  | 5.25% [at 15.8 µM] | 0.257% [at 15.8 µM] | 3.93% [at 19 µM] | -0.21% [at 15.8 µM] | 3.89% [at 15.8 µM] | -0.912% [at 15.8 µM] | -2.15% [at 15.8 µM] |
| COc1ccc2c(c1)CCCC2=O | inactive | inactive | inactive | inactive | inactive | 4.85% [at 42.5 µM] | inactive | inactive | inactive | inactive |  |  |  |  |  |  |  |
| CCCN1CCCC[C@H]1C(=O)Nc1c(C)cccc1C | inactive | inactive | inactive | inactive | inactive | 6.18% [at 42.5 µM] | inactive | inactive |  | inactive |  |  |  |  |  |  |  |
| C[C@@H]1CCN(C(=O)[C@H](CCCN=C(N)N)NS(=O)(=O)c2cccc3c2NC[C@H](C)C3)[C@@H](C(=O)O)C1 | inactive | inactive | inactive | inactive | inactive | 6.26% [at 42.5 µM] | inactive | inactive |  | inactive |  |  |  |  |  |  |  |
| CC/C=C\CC/C=C/CO | inactive | inactive | inactive | inactive | inactive | 5.28% | inactive | inactive | inactive | inactive |  |  |  |  |  |  |  |
| C[C@H]1C[C@@H](O)CC(C)(C)C1 | inactive | inactive | inactive | inactive | inactive | 0.742% | inactive | inactive |  | inactive |  |  |  |  |  |  |  |
| C1CN(CCOCCN2CCOCC2)CCO1 | inactive | inactive | inactive | inactive | inactive | -7.8% | inactive | inactive | inactive | inactive |  |  |  |  |  |  |  |
| C=CCOCC(CC)(CO)COCC=C | inactive | inactive | inactive | inactive | inactive | 4.88% | inactive | inactive |  | inactive |  |  |  |  |  |  |  |
| CC(=O)OC/C=C(\C)CC/C=C(\C)CCC=C(C)C | inactive | inactive | inactive | inactive | inactive | 1.18% and 2.19% | inactive | inactive | inactive | inactive |  |  |  |  |  |  |  |
| C=COCC1CCC(CO)CC1 (centres undefined) | inactive | inactive | inactive | inactive | inactive | 2.36% | inactive | inactive | inactive | inactive |  |  |  |  |  |  |  |
| C[C@H](NC(CCc1ccccc1)C(=O)O)C(=O)N1CCC[C@H]1C(=O)O (some centres undefined) | inactive | inactive | inactive | inactive | 5.96 µM (active) | -0.914% [at 42.5 µM] | inactive | inactive |  | inactive |  |  |  |  |  |  |  |
| CN1C(=O)N(C)C(O)C1O (centres undefined) | inactive | inactive | inactive | inactive | inactive | 0.239% | inactive | inactive |  | inactive |  |  |  |  |  |  |  |
